Source: PubChem BioAssay (EPA / NIEHS)
Results filed as inconclusive are left out. Active and inactive are the calls of the source. Rule for the calls, unless noted: active = hit-call score of the fitted dose curve at least 0.9, where 1 is the maximum; inconclusive = response in the unintended direction; inactive = score below 0.9.

What was measured:
[1] = target: Estrogen receptor (Homo sapiens) (UniProt P03372); assay: ATG_ERa_TRANS: Attagene TRANS-FACTORIAL HepG2 Assay for human Estrogen Receptor alpha (ERa) (AID 2282970); details: HepG2 Attagene TRANS ERa GAL4 reporter, mRNA
Outline: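 After 24 h of compound treatment, RNA from HepG2 cells bearing transfected GAL4-UAS reporter constructs is converted to cDNA, amplified and fluorescently labelled. Capillary electrophoresis resolves the ERa-linked reporter; DMSO serves as negative control.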

[2] = target: X-box-binding protein 1 (Homo sapiens) (UniProt P17861); assay: ATG_Xbp1_CIS: Attagene CIS-FACTORIAL HepG2 Assay for human X-box Binding Protein 1 (XBP1) (AID 2282972; active = hit-call score of the fitted dose curve at least 0.9, where 1 is the maximum; inactive = score below 0.9); details: HepG2 XBP1 cis-element reporter, Attagene multiplex; actives raise or lower the signal
Outline: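 HepG2, transient MRTU transfection (cis-promoter driven), 24 h compound exposure. Total RNA → oligo(dT) RT → PCR → 6-FAM labeling → HpaI cut → CE. Bidirectional fit vs DMSO.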

[3] = target: Androgen receptor (Homo sapiens) (UniProt P10275); assay: ATG_AR_TRANS: Attagene TRANS-FACTORIAL HepG2 Assay for human Androgen Receptor (AR) (AID 2282973); details: HepG2 Attagene TRANS-FACTORIAL AR reporter transcription
Outline: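 Readout is reporter transcript abundance, quantified by fluorescent RT-PCR products separated on capillary electrophoresis. Human HepG2 liver cells carried transiently transfected NR-Gal4 chimera plus GAL4-UAS reporter constructs and were dosed for 24 h; activity scored upward versus DMSO.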

[4] = target: Estrogen-related receptor gamma (Homo sapiens) (UniProt P62508); assay: ATG_ERRg_TRANS: Attagene TRANS-FACTORIAL HepG2 Assay for human Estrogen-Related Receptor gamma (ERRg) (AID 2282977); details: HepG2 Attagene TRANS reporter, ERRg transactivation;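 note: hits increase reporter signal over DMSO so potencies reflect activators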
Outline: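 HepG2 cells transiently transfected with multiplexed GAL4-UAS reporter units and chimeric NR-Gal4 constructs were exposed to test chemicals for 24 h. Reporter mRNA was measured by RT-PCR, 6-FAM primer extension, HpaI digestion and capillary electrophoresis; gain-of-signal versus DMSO.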

[5] = target: Bile acid receptor (Homo sapiens) (UniProt Q96RI1); assay: ATG_FXR_TRANS: Attagene TRANS-FACTORIAL HepG2 Assay for Farnesoid X Receptor (FXR) (AID 2282979); details: HepG2 Attagene TRANS FXR-GAL4 reporter transcription;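 note: hits raise reporter mRNA above DMSO so AC50 marks FXR activation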
Outline: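 Read-out: fluorescent reporter transcripts quantified by capillary electrophoresis after RT-PCR of total RNA. Source cells were HepG2 transiently carrying chimeric NR-GAL4 plus GAL4-UAS reporter units, dosed 24 h. Activity fitted upward relative to DMSO baseline.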

[6] = target: Oxysterols receptor LXR-beta (Homo sapiens) (UniProt P55055); assay: ATG_LXRb_TRANS: Attagene TRANS-FACTORIAL HepG2 Assay for human Liver X Receptor beta (LXRb) (AID 2282981); details: HepG2 Attagene TRANS GAL4-LXRb reporter, mRNA
Outline: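 HepG2 cells transiently transfected with multiple reporter transcription units carrying chimeric NR-Gal4 proteins acting on GAL4-UAS reporters; compound exposure 24 h. Reporter mRNA quantified by RT-PCR, 6-FAM labelling, HpaI digestion and capillary electrophoresis; gain of signal versus DMSO.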

[7] = target: Hepatocyte nuclear factor 4-alpha (Homo sapiens) (UniProt P41235); assay: ATG_HNF4a_TRANS: Attagene TRANS-FACTORIAL HepG2 Assay for human Hepatocyte Nuclear Factor 4 alpha (HNF4a) (AID 2282982); details: HepG2 HNF4a transactivation reporter, mRNA readout
Outline: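 HepG2 cells transiently transfected with multiplexed GAL4-UAS reporter units responsive to chimeric NR-GAL4 proteins; compound exposure 24 h. Reporter mRNA quantified by RT-PCR, 6-FAM labelling, HpaI digestion and capillary electrophoresis; gain of signal versus DMSO baseline.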

[8] = ATG_M_06_TRANS: Attagene TRANS-FACTORIAL HepG2 Assay for M06 Transcription Factor (Internal Marker) (AID 2282983); details: HepG2 Attagene TRANS M06 internal marker reporter
Outline: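 After a 24 h chemical treatment of transfected HepG2, RNA underwent DNase I treatment, reverse transcription and reporter-specific PCR; labelled, HpaI-digested products were sized by capillary electrophoresis. Signal increase relative to DMSO defined activity.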

[9] = target: Transcriptional activator Myb (Homo sapiens) (UniProt P10242); assay: ATG_Myb_CIS: Attagene CIS-FACTORIAL HepG2 Assay for human Myeloblastosis (Myb) Proto-Oncogene Transcription Factor (AID 2282986; active = hit-call score of the fitted dose curve at least 0.9, where 1 is the maximum; inactive = score below 0.9); details: HepG2 Attagene CIS-FACTORIAL Myb reporter transcription; actives raise or lower the signal
Outline: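 Reporter mRNA is quantified by RT-PCR and capillary electrophoresis 24 h after dosing HepG2 cells transfected with cis-regulated reporter units, which track endogenous transcription factor activity. Gain and loss of signal are fitted versus DMSO baseline.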

[10] = target: Nuclear respiratory factor 1 (Homo sapiens) (UniProt Q16656); assay: ATG_NRF1_CIS: Attagene CIS-FACTORIAL HepG2 Assay for human Nuclear Respiratory Factor 1 (NRF1) Orphan Gene (AID 2282987; active = hit-call score of the fitted dose curve at least 0.9, where 1 is the maximum; inactive = score below 0.9); details: HepG2 NRF1 cis-element reporter, Attagene multiplex; actives raise or lower the signal
Outline: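 Endogenous NRF1-driven reporter transcription in transfected HepG2 cells after 24 h treatment. Readout: RT-PCR products, 6-FAM labelled and resolved by capillary electrophoresis; changes fitted both directions relative to DMSO.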

[11] = ATG_NFI_CIS: Attagene CIS-FACTORIAL HepG2 Assay for human Nuclear Factor I (NFI) (AID 2282989; active = hit-call score of the fitted dose curve at least 0.9, where 1 is the maximum; inactive = score below 0.9); details: HepG2 cis-regulatory reporter, NFI response element transcription; actives raise or lower the signal
Outline: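 HepG2, transient MRTU, 24 h exposure; RNA→cDNA→PCR→FAM label→HpaI→CE fluorescence. Bidirectional fit, DMSO = baseline.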

[12] = target: Myc proto-oncogene protein (Homo sapiens) (UniProt P01106); assay: ATG_Myc_CIS: Attagene CIS-FACTORIAL HepG2 Assay for human Myelocytomatosis (Myc) Proto-Oncogene Transcription Factor (AID 2282990; active = hit-call score of the fitted dose curve at least 0.9, where 1 is the maximum; inactive = score below 0.9); details: HepG2, Attagene cis-reporter transcription factor activity; actives raise or lower the signal
Outline: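 Multiplexed cis-reporter transcription in HepG2 cells after 24 h chemical treatment. Reporter mRNA measured by RT-PCR and capillary electrophoresis fluorescence; activity fitted bidirectionally against DMSO control.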

[13] = ATG_GAL4_TRANS: Attagene TRANS-FACTORIAL HepG2 Assay for GAL4 (Internal Marker) (AID 2282976); details: HepG2 Attagene TRANS GAL4 internal marker reporter
Outline: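 RT-PCR/capillary electrophoresis readout of reporter mRNA. HepG2, transient MRTU transfection (GAL4-UAS reporters), 24 h compound exposure. Background-control endpoint, positive direction vs DMSO baseline.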

[14] = target: Glucocorticoid receptor (Homo sapiens) (UniProt P04150); assay: ATG_GR_TRANS: Attagene TRANS-FACTORIAL HepG2 Assay for human Glucocorticoid Receptor (GR) (AID 2282978); details: HepG2 Attagene TRANS GR reporter, mRNA transcription;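 note: activators score as hits since higher reporter transcript over DMSO is fitted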
Outline: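 Readout is reporter transcript from a chimeric GR-Gal4 acting on GAL4-UAS in transfected human HepG2 liver cells after 24 h exposure, quantified by RT-PCR and capillary electrophoresis. Activation fitted upward against DMSO.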

[15] = ATG_M_32_TRANS: Attagene TRANS-FACTORIAL HepG2 Assay for M32 Transcription Factor (Internal Marker) (AID 2282984); details: HepG2 Attagene TRANS M32 internal marker reporter;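 note: transcript level of a background control reporter unit measured by RT-PCR and capillary electrophoresis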
Outline: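 HepG2 cells transiently transfected with multiple GAL4-UAS reporter transcription units, dosed for 24 hours; reporter mRNA quantified by RT-PCR, 6-FAM primer extension, HpaI digestion and capillary electrophoresis. Gain-of-signal fitted versus DMSO baseline; internal background-control marker.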

[16] = target: Steroid hormone receptor ERR1 (Homo sapiens) (UniProt P11474); assay: ATG_ERRa_TRANS: Attagene TRANS-FACTORIAL HepG2 Assay for human Estrogen-Related Receptor alpha (ERRa) (AID 2282971); details: HepG2 Attagene TRANS reporter, ERRa transactivation
Outline: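 Transfected HepG2, 24 h dosing, ERRa-Gal4 chimera driving GAL4-UAS reporter. Readout: reporter mRNA via RT-PCR plus capillary electrophoresis (fluorescence). Positive direction vs DMSO control.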

[17] = target: Nuclear receptor subfamily 4 group A member 2 (Homo sapiens) (UniProt P43354); assay: ATG_NURR1_TRANS: Attagene TRANS-FACTORIAL HepG2 Assay for human Nuclear Receptor Related Protein 1 (NURR1) (AID 2282985); details: HepG2 Attagene TRANS reporter, mRNA readout
Outline: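 HepG2 cells transiently transfected with GAL4-UAS reporter units and chimeric NR-Gal4 constructs; chemical exposure 24 h. Reporter mRNA quantified by RT-PCR, fluorescent labelling and capillary electrophoresis; gain of signal fitted relative to DMSO baseline.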

[18] = ATG_M_19_TRANS: Attagene TRANS-FACTORIAL HepG2 Assay for M19 Transcription Factor (Internal Marker) (AID 2282974); details: HepG2 Attagene TRANS-FACTORIAL M19 internal marker reporter
Outline: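 Background-control readout: after 24 h chemical exposure of transfected HepG2 carrying GAL4-driven reporter units, RNA was reverse-transcribed, amplified, fluorescently labeled and sized by capillary electrophoresis; gain-of-signal fit against DMSO.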

[19] = target: Oxysterols receptor LXR-alpha (Homo sapiens) (UniProt Q13133); assay: ATG_LXRa_TRANS: Attagene TRANS-FACTORIAL HepG2 Assay for human Liver X Receptor alpha (LXRa) (AID 2282980); details: HepG2 Attagene TRANS reporter, LXRa transactivation
Outline: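 Read-out: reporter transcript levels by RT-PCR plus capillary electrophoresis, fluorescence intensity. Transiently transfected HepG2, exogenous NR-GAL4 chimera, GAL4-UAS reporters; 24 h compound exposure. Activity = increase over DMSO negative control.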

Measured: AC50

Chain of Hepatocyte nuclear factor 4-alpha (Homo sapiens) (P41235 whole entry, looked up, the tested form may be a part): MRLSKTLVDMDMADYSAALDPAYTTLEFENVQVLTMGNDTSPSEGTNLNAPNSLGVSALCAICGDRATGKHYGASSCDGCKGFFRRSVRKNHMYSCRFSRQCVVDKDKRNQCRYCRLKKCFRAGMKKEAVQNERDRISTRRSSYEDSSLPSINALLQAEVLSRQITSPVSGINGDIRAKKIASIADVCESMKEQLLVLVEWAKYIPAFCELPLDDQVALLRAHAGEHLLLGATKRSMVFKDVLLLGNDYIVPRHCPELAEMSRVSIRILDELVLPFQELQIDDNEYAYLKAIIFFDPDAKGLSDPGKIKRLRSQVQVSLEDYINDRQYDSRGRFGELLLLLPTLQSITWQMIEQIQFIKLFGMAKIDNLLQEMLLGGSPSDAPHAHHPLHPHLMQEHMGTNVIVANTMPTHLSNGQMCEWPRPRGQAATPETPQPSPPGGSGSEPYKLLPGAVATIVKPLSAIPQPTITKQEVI
Chain of Androgen receptor (Homo sapiens) (P10275 whole entry, looked up, the tested form may be a part): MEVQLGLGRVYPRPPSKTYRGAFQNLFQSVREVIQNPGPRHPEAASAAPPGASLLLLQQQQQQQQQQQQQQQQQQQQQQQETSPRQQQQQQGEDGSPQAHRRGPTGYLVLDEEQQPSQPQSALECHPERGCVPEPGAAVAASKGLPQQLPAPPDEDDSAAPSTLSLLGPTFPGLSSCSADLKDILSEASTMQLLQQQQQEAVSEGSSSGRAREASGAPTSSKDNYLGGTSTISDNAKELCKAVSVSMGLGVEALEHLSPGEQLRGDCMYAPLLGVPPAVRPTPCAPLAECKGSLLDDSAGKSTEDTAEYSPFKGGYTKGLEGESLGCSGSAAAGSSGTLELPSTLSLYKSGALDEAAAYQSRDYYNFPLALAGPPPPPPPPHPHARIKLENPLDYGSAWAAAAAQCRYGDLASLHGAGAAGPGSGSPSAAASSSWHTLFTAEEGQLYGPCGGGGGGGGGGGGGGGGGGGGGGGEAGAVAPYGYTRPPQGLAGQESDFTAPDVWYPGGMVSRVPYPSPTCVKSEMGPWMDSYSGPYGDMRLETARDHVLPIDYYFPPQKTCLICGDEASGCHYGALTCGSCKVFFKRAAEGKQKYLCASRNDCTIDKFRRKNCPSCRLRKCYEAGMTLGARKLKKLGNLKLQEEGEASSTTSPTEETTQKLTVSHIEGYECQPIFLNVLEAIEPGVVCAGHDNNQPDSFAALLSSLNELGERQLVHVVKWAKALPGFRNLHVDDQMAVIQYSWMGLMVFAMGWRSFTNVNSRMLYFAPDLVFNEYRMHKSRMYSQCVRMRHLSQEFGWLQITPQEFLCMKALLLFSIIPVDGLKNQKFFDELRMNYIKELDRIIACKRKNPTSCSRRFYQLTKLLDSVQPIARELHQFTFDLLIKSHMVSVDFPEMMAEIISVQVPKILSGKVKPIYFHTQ
Chain of Bile acid receptor (Homo sapiens) (Q96RI1 whole entry, looked up, the tested form may be a part): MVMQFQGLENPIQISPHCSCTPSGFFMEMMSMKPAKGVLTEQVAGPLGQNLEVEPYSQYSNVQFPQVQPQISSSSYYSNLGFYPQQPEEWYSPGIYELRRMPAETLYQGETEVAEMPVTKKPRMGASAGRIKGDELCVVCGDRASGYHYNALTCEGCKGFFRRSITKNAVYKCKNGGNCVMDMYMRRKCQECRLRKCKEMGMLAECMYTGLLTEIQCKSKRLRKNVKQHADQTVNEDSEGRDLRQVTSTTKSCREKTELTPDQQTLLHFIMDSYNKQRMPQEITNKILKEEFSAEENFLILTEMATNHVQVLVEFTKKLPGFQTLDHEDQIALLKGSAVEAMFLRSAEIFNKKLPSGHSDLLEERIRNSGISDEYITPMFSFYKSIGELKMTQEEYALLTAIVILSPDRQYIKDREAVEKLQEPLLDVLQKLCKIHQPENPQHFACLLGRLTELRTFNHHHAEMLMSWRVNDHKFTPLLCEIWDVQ
Chain of Estrogen receptor (Homo sapiens) (P03372 whole entry, looked up, the tested form may be a part): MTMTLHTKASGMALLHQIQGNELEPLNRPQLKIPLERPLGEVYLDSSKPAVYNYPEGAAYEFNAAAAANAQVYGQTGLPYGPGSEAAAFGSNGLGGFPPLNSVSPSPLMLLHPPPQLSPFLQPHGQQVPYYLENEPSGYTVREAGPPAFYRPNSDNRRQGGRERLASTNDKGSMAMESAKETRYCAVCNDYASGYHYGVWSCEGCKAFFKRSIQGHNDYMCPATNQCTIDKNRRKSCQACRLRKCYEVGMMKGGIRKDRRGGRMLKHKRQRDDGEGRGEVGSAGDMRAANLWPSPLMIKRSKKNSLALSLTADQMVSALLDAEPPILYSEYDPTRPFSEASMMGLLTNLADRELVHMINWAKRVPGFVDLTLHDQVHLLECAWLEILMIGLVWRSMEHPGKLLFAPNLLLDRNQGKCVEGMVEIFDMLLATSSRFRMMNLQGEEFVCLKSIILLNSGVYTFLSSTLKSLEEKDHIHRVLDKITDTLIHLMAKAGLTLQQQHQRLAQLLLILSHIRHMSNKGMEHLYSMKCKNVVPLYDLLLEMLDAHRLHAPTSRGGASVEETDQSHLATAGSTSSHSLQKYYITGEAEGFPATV
Chain of X-box-binding protein 1 (Homo sapiens) (P17861 whole entry, looked up): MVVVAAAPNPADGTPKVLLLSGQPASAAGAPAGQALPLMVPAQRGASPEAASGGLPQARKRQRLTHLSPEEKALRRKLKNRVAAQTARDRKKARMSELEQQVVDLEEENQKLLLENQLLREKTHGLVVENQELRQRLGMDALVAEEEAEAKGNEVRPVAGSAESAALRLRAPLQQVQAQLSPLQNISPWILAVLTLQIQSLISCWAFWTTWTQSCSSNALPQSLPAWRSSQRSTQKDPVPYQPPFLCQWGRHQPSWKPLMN
Chain of Nuclear respiratory factor 1 (Homo sapiens) (Q16656 whole entry, looked up): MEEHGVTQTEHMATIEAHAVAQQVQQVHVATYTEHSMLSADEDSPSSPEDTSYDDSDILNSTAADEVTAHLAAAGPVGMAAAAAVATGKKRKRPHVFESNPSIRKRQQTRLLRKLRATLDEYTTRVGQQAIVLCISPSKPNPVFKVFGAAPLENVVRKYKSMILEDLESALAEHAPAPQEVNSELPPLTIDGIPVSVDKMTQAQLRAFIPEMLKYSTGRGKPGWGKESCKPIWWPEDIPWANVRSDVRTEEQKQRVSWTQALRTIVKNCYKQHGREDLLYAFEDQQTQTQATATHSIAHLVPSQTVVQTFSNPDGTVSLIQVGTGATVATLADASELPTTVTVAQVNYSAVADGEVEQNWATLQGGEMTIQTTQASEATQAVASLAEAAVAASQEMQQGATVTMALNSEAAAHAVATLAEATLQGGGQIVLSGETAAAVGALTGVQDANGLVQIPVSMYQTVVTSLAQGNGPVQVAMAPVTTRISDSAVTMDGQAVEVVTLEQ
Chain of Estrogen-related receptor gamma (Homo sapiens) (P62508 whole entry, looked up, the tested form may be a part): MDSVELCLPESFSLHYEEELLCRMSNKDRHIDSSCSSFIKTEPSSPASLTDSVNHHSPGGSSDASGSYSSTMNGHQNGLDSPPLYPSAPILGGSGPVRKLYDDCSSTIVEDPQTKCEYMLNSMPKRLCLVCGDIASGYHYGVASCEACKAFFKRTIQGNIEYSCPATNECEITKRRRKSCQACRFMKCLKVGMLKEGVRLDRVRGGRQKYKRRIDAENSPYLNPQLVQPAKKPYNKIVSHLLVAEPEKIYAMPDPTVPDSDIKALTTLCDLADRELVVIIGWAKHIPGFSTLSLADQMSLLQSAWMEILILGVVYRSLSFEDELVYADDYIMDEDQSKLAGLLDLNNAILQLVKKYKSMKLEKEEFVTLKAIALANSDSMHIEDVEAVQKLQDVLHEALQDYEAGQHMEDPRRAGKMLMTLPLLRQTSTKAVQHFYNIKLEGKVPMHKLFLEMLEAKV
Chain of Oxysterols receptor LXR-beta (Homo sapiens) (P55055 whole entry, looked up, the tested form may be a part): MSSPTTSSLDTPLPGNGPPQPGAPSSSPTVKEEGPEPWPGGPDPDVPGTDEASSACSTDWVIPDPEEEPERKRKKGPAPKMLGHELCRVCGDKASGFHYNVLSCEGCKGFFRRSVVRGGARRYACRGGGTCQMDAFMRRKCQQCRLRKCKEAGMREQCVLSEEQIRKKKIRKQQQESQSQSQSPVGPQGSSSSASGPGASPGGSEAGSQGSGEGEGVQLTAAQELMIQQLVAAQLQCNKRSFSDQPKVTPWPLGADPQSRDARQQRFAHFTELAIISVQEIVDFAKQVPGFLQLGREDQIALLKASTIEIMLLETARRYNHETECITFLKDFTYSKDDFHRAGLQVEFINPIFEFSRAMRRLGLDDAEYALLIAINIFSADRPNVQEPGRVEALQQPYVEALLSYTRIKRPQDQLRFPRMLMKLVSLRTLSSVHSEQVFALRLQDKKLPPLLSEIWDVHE
Chain of Steroid hormone receptor ERR1 (Homo sapiens) (P11474 whole entry, looked up, the tested form may be a part): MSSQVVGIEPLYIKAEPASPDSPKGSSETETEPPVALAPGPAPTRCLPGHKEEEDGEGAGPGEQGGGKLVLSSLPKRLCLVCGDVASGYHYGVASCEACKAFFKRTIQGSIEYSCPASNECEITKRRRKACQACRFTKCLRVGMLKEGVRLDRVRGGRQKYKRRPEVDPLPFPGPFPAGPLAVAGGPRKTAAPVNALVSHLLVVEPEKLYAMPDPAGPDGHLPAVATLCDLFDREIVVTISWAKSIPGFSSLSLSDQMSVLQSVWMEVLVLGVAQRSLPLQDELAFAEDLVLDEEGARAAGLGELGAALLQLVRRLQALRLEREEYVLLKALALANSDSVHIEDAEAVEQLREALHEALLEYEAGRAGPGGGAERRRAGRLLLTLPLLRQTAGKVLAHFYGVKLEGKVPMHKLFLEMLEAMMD

[Cl][Sn]([c]1ccccc1)([c]1ccccc1)[c]1ccccc1
active: [2] 0.242 µM | [7] 0.228 µM | [9] 1.53 µM | [10] 0.216 µM | [11] 0.228 µM | [12] 1.4 µM
inactive: [1] | [3] | [4] | [5] | [6] | [8]

COc1ccc([N+](=O)[O-])cc1O
inactive: [1] | [2] | [3] | [13] | [14] | [5] | [8] | [15] | [10] | [11] | [12]

N#Cc1ccncc1
inactive: [1] | [16] | [2] | [13] | [14] | [6] | [7] | [8] | [15] | [17] | [9] | [10] | [11]

BrCC(Br)c1ccccc1 (stereo not given)
inactive: [2] | [3] | [13] | [14] | [5] | [15] | [17] | [9] | [11] | [12]

O=C(NC(=O)c1c(F)cccc1F)Nc1cc(Cl)c(OC(F)(F)C(F)C(F)(F)F)cc1Cl (stereo not given)
inactive: [1] | [2] | [7] | [8] | [15] | [11]
active: [6] 49.9 µM

O=C(O)COc1cc(Cl)c(Cl)cc1Cl
inactive: [2] | [3] | [18] | [14] | [15] | [9] | [10] | [11] | [12]

Cl[C@H]1OCCO[C@@H]1Cl
inactive: [16] | [2] | [18] | [4] | [19] | [6] | [7] | [8] | [15] | [9] | [10] | [11] | [12]

Cc1cc(C(C)(C)c2ccc(O)c(C)c2)ccc1O
active: [2] 36.4 µM | [5] 4.72 µM | [9] 89.7 µM
inactive: [16] | [3] | [14] | [6] | [7] | [15] | [10] | [11] | [12]

O=S(=O)(F)C(F)(F)C(F)(F)C(F)(F)C(F)(F)F
inactive: [2] | [3] | [13] | [4] | [5] | [6] | [7] | [8] | [15] | [9] | [10] | [11] | [12]

Clc1cc(C(Cl)(Cl)Cl)cnc1Cl
inactive: [16] | [2] | [18] | [4] | [5] | [6] | [7] | [9] | [10]
active: [11] 44.8 µM | [12] 55.5 µM

CCC[N+](CCC)(CCC)CCC
inactive: [16] | [2] | [18] | [13] | [8] | [15] | [9] | [10] | [11] | [12]

Clc1ccc(C(Cl)(Cl)Cl)cn1
inactive: [1] | [2] | [14] | [7] | [8] | [9] | [10] | [11] | [12]
